The entries come from a sample that favours hits as a whole.
Giardia FBPA inh – Giardia lamblia aldolase inhibition; actives 0.71% (n = 290,000); A8B2U2; Potency, µM (series often up to 59.6 µM), for the others: at the highest dose activity, negative = inhibition, most hits filed as inhibitors; AID 2451; purified Giardia FBPA; also: potency is read from the fitted curve at half-maximal effect; % is scaled to controls: 0 for no effect and ±100 for the full control effect; nearly all actives have a fitted effect of over 55% in size
Target sequence (A8B2U2 whole entry, looked up): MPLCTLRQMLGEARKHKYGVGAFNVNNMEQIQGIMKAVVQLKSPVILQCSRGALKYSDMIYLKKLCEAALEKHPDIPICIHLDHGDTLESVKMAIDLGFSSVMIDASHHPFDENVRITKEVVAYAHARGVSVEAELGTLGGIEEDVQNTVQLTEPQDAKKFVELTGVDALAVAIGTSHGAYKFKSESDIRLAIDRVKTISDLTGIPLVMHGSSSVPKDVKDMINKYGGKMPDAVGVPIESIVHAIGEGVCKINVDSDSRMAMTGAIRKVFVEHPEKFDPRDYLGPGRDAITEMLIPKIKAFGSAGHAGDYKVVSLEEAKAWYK
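40 nM FBPA preincubated 10 min at RT with compound (up to 57.5 uM final), then substrate plus GAPDH/TPI/NAD/arsenate coupling and diaphorase/resazurin added. Fluorescence read after 20 min at RT, 525/598 nm.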
CHX counter – affects cycloheximide protein synthesis inhibition readout, counter-screen; cell reporter, cycloheximide protein synthesis inhibition counterscreen; max response, %; actives 12% (n = 300,000); AID 2314; in the data active = max response mostly above about 13%, no sharp cut-off; inactive = mostly below about 14%; also: read at 38.3 µM for the half of the compounds with a filed dose; 0% is about no effect
LmPK inhibitor – blocks Leishmania mexicana pyruvate kinase activity | Q27686 | purified LmPK, Kinase-Glo ATP luminescence, 1 h | Potency, µM (series often up to 57.5 µM), inactives show top-dose activity change, negative = inhibition, most hits filed as inhibitors | actives 0.37% (n = 290,000); also: potency is read from the fitted curve at half-maximal effect; % is scaled to controls: 0 for no effect and ±100 for the full control effect
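In 50 mM imidazole pH 7.2 with 7 mM MgCl2, LmPK (0.1 nM) turned over PEP (0.5 mM) and ADP (0.1 mM) for 1 h at room temperature. Luciferase read-out of ATP.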
TbPYK inhibitor – inhibitors of Trypanosoma brucei pyruvate kinase; AID 624173; TbPYK enzyme, Kinase-Glo Plus ATP luminescence, 45 min; actives 0.12% (n = 410,000); Potency, µM (titrated, usually from 76.8 µM), for inactives: at the top dose activity, negative = inhibition, hits mostly inhibitors; also: potency is read from the fitted curve at half-maximal effect; % is scaled to controls: 0 for no effect and ±100 for the full control effect; nearly all actives have a fitted effect of over 50% in size
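Screened from lowest to highest concentration, compounds were pinned into TbPYK/substrate mixtures, and ADP (130 uM final) was added. Plates sat at room temperature for 45 min prior to Kinase-Glo Plus detection by luminescence.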
Shiga inhibitor – blocks Shiga toxin action in Vero cells. Vero cells, Shiga toxin protein synthesis inhibition reporter. inhibition, % at 38.7 µM. actives 9.2% (n = 290,000); in the data active = inhibition mostly above about 28%, no sharp cut-off; inactive = mostly below about 43%; also: 0% is about no effect
RE007 growth inh – less growth of the S. pombe RE007 Vpr strain; S. pombe RE007 Vpr strain, BacTiter-Glo ATP luminescence, 24 h; Potency, µM (doses to about 92.2 µM), inactives show at the top dose activity change, negative = less growth, usual class: inhibitors; actives 0.21% (n = 360,000); AID 651644; active = well fitted falling curve with a large enough effect; inconclusive = small, poorly fitted or top-dose-only effect; inactive = no such curve, though single readings can be large or run the other way; also: potency is read from the fitted curve at half-maximal effect; % is scaled to controls: 0 for no effect and ±100 for the full control effect; nearly all actives have a fitted effect of over 50% in size
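Fission yeast strain RE007, carrying one chromosomally integrated HIV-1 vpr copy, was seeded at OD 0.01 in PMG+AL medium with 23 nL pinned compound. After 24 h at 30 °C and 99% humidity, viability was read by BacTiter-Glo luminescence.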
An asterisk follows results filed as active; ? = inconclusive; . = not tested or not shown; + = active, no number; ! = repeats disagree; [ ] = another dose, or the depositor's remark. Unless noted, calls follow the shape of the dose curve; as a rule, active = well fitted curve in the direction sought with a large enough effect; inconclusive = small, poorly fitted or top-dose-only effect, or another doubt; inactive = no such curve, though single readings can be large; an effect the other way counts as inactive or inconclusive.

SMILES	Giardia FBPA inh	CHX counter	LmPK inhibitor	TbPYK inhibitor	Shiga inhibitor	RE007 growth inh
CCCC1CCC(=NNC(=O)OC(C)(C)C)CC1 (configuration not stated)	-3%	31*	1%	4%	61	6%
C=CCN=C1S/C(=C\c2ccc(N(C)C)cc2)C(=O)N1CC=C	2%	45*	-2%	1%	59*	-27%
Cn1cccc1C(=O)NC(=O)COC(=O)c1ccccc1O	-1%	17*	4%	3%	19	5%
COc1ccc(NS(=O)(=O)c2ccc(NC(=O)N3CCCC3)cc2)cc1	.	.	.	1%	.	.
Cc1cccc(NC(=O)N2CCCCCC2)c1	-1%	38*	-15%	11%	56*	28%
OCC1(CO)CCCC(CO)(CO)C1O	.	.	.	-2%	.	1%
COCc1cc(=O)n2c([nH]c3ccccc32)c1C#N	?	6	-7%	-11%	-16	9%
CCCCSc1nc2sc3c(c2c(=O)[nH]1)CC(C)(CC)OC3 (configuration not stated)	-8%	-4	8%	4%	-5	13%
Cc1[nH]n(C(N)=S)c(=O)c1N=Nc1cccc(C(F)(F)F)c1	24%	17	3%	0%	32*	3%
Cc1ccc(NC(=S)NNC(=O)c2nn(C)c(C)c2Cl)cc1	13%	36*	0%	-10%	93*	13%
O=C(O)c1ccccc1N/N=C/c1cc(Br)cc(Br)c1O	17%	37*	6%	-4%	127*	3%
CC(=O)Oc1ccc2occ(C(=O)c3cccs3)c2c1	2%	37*	1%	3%	67*	-27%
Cc1cn2c(=O)cc(COc3cccc(NC(=O)c4ccccc4C)c3)nc2s1	.	.	.	-3%	.	.
CCOC(=O)C(O)(c1ccc(NC(=O)NC2CCCCC2)cc1)C(F)(F)F (configuration not stated)	-1%	20*	4%	-7%	58	-2%
CCC(C)(C)NC(=O)Cc1ccc(F)cc1	2%	1	1%	-2%	-12	6%
COc1ccc(NC(=O)CN2C(=O)C(c3ccccc3)=NC23CCC(C)CC3)cc1Cl (configuration not stated)	.	.	.	-7%	.	.
CN1/C(=C\C=C\C2=[N+](C)c3ccc4ccccc4c3C2(C)C)C(C)(C)c2ccccc21	.	-9	14µM*	.	-62	.
COc1cccc([C@@H]2Oc3ccc(OC)cc3/C(=N/O[C@@H](C)c3cn([C@H]4COC[C@H]4O)nn3)[C@@H]2O)c1	1%[12.9 µM]	.	.	.	.	.
O=C(CSc1ccccc1)Nc1ccc2c(c1)OCO2	17%	47*	3%	-1%	65*	-17%
Cc1cccc(NC(=S)N2CCCCCC2)c1	-6%	8.0*	-1%	4%	21	0%
CN1CCN(C(=O)COc2ccc(Oc3ccccc3)cc2)CC1	0%	6	-1%	4%	47	-11%
Cc1cc(C(=O)NCC(c2ccco2)N(C)C)ccc1[N+](=O)[O-] (configuration not stated)	-8%	8.9*	5%	-2%	-4	21%
Cc1ccc(S(=O)(=O)N(C)C)cc1NC(=O)CCc1ccccc1	3%	12	8%	-9%	-5	0%
O=C(NCCSc1ccccc1)c1cncc(Br)c1	3%	33*	7%	-15%	11	-1%
CCOc1ccc(CCNC(=O)c2cc(C)nc3c2c(C)nn3-c2cccc(F)c2)cc1	.	.	.	0%	.	.
SMILES	Giardia FBPA inh	CHX counter	LmPK inhibitor	TbPYK inhibitor	Shiga inhibitor	RE007 growth inh
O=C(CSc1cn(CCNC(=O)c2ccccc2F)c2ccccc12)Nc1ccc2c(c1)OCCO2	.	.	.	2%	.	.
Oc1ccccc1C=NC1=NN(c2cccc(C(F)(F)F)c2)CC1	-13%	5	-9%	-6%	3	-2%
CC(NCCC1(Cc2ccccc2Cl)CCOC(C)(C)C1)c1cccs1 (configuration not stated)	-2%	-1	-6%	1%	-11	-14%
O=c1cc[nH]c2c1ccc1c(=O)cc[nH]c12	?	7	1%	-9%	27	-2%
Cc1ccc(-c2cc(C(=O)N/N=C/c3ccc([N+](=O)[O-])o3)c3ccccc3n2)o1	.	32*	-5%	-12%	80*	-16%
CCCN(CCC)S(=O)(=O)c1ccc(C(=O)N2CCn3c4c(c5cc(C)ccc53)CCCC42)cc1 (configuration not stated)	.	.	.	-2%	.	.
C/C(=N\Nc1ccccc1[N+](=O)[O-])c1ccc(N2CCOCC2)cc1	-6%	21*	-3%	-7%	86*	-20%
COc1ccccc1-c1cc(C(=O)N2CCCc3ccccc32)no1	4%	60*	3%	1%	72*	-16%
COc1ccccc1OCC(=O)Nc1nc2c(s1)CC(C)CC2 (configuration not stated)	.	.	.	-2%	.	.
O=C1c2ccccc2C(Nc2ccc(-c3nc4ccccc4[nH]3)cc2)N1Cc1ccco1 (configuration not stated)	11%	17*	-3%	-5%	89*	0%
O=C(Nc1cccnc1)OCc1ccccc1	-3%	19*	0%	1%	36	18%
CCCCCCCC/C=C/CCCCCCCC(=O)NCCOP(=O)(O)O	?	-5	.	.	-1	.
O=C(Nc1ccccn1)C1CCN(S(=O)(=O)c2cccs2)CC1	-1%	-5	2%	-4%	-9	1%
COC(=O)[C@]12CCCCC=C1N(Cc1ccc3c(c1)OCO3)C(=O)[C@H](CC(=O)N1CCN(C(=O)C3CC3)CC1)C2	.	.	.	.	.	-4%
CS(=O)(=O)OCCCNCCCOS(C)(=O)=O	.	.	.	-11%	.	.
Cn1ccc(C(=O)NC(=S)N2CCSCC2)n1	?	12*	-3%	-5%	12	-23%
O=C(NC1CCCCCC1)c1ccc(CS(=O)(=O)Cc2ccc(F)cc2)o1	.	22*	1%	0%	40*	-5%
Cc1cc2[nH]c3ccccc3c2c(C)n1	4%	36*	0%	-7%	37*	-1%
O=C(CNC(=O)c1ccc(Cl)cc1)c1ccccc1	.	.	.	0%	.	14%
COc1ccc(C2N(c3ccccc3)CCN2c2ccccc2)cc1O	-15%	26*	10%	-1%	59*	-11%
O=S(=O)(c1cccs1)N1CCN(c2ccc(O)cc2)CC1	-10%	15*	6%	-15%	1	7%
CC(C)c1onc(C(=O)NCc2ccccn2)c1[N+](=O)[O-]	1%	10	-2%	1%	-4	11%
COCOc1cc(OC)ccc1C(=O)/C=C/c1cccc(C(F)(F)F)c1	-1%	.	.	.	.	.
Cc1ccc(C2=NNC(C(O)C(O)C(O)C(O)CO)S2)cc1 (configuration not stated)	2%	25*	4%	-7%	56*	-7%
CCOC(=O)N1CCc2c(sc3c2c(=O)n(Cc2ccccc2)c(=O)n3CC(=O)Nc2ccc(F)cc2)C1	.	.	.	-3%	.	.
CN(c1ccccc1)c1nc(N)c([N+](=O)[O-])c(NCCO)n1	9%	-1	5%	1%	-2	2%
COc1ccc(C)cc1N(C)C(=O)c1sc2nc3n(c(=O)c2c1C)CCCCC3	.	.	.	-2%	.	.
CC(=O)Oc1ccc2occ(-c3ccccc3)c2c1	11%	25*	0%	1%	125*	-29%
CCCCC12CN3CCN(CC(C3)/C1=N\NC(=O)c1ccccc1N)C2	3%	46*	-4%	6%	83*	3%

Screening results from PubChem BioAssay.
